Our source for the survival values is PubChem BioAssay AID463173 (ICCB-Longwood Screening Facility, Harvard Medical School, 2010).

In all, about 52,000 compounds went through this assay and about 1,700 (3.3%) were called active. For the sample, actives were picked, then their nearest neighbours and some compounds at random. Values without a mark were called inactive. No stated cut-off is given here; in the data, active means survival mostly below about 52% (no sharp cut-off); inactive means mostly above about 56%.

The subject of the assay is Wild type. Briefly: growth inhibition of S. aureus wild type versus tarO mutant, primary screen, teichoic acid synthesis inhibitors, RN4220, OD600 (AID 463173). As to conditions: S. aureus RN4220 wild type/DeltatarO growth, OD600, 18 h, active compounds read low, screened at 18.75 µg/mL (by protocol).
With `CCc1cccc(NC(=O)CNS(=O)(=O)c2ccc3nc(C)sc3c2)c1`, the survival is 72%.

As to `Cc1ccc(C(c2sc3nc(-c4ccco4)nn3c2O)N2CCN(Cc3ccccc3)CC2)cc1` (stereo not drawn), the survival is 121%.

For the molecule `O=c1c2ccccc2n(Cc2c(F)cccc2Cl)c(=O)n1CCc1ccccc1`, the survival is 83%.

Regarding `O=C(Cn1ccc2cc(S(=O)(=O)N3CCCCCC3)ccc21)NCc1ccccc1Cl`, the survival is 73%.

Take `Cc1ccc(Cn2c(CN3CCC(C(=O)O)CC3)cc3ccccc32)cc1`: the survival is 82%.

As to `CCCC(=O)n1nc(-c2cccnc2)nc1NCc1ccc(OC)cc1`, the survival was 86%.

Take `Cc1nn(C(=O)c2ccc(Br)cc2)c(C)c1Sc1ccccc1`: the survival was -4% (active).

For the molecule `CCOc1ccc(NC(=O)c2cnn3c2NC(c2ccccc2)=CC3c2cccc(OC)c2OC)cc1` (stereo not drawn), the survival is 85%.

In the case of `COC(=O)c1ccccc1NC(=O)CSc1cc(-c2ccccc2)nc(C)n1`, the survival was 92%.

For `CCCOc1ccc(CC2C(=O)Nc3ccc(Br)cc32)cc1` (stereo not drawn), the survival was -7% (active).

As for `CCN(CC)S(=O)(=O)c1ccc2c(c1)N(CC(=O)Nc1ccc(F)cc1F)C(=O)C1CCCN21` (stereo not drawn), the survival is 64%.

Consider `Cc1ccc2nc(CSc3nnc(NC(=O)COc4ccccc4F)s3)cc(=O)n2c1`, for which the survival is 81%.

`Cc1cccc(CNC(=O)Cn2ccc3cc(S(=O)(=O)N4CCCCCC4)ccc32)c1`: the survival is -6% (active).

As for `COc1cc2c(=O)c(C(=O)c3ccc(C)c(C)c3)cn(Cc3ccccc3F)c2cc1OC`, the survival is 127%.

As for `COc1ccc2c(c1)N(C)/C(=C1/SC(=S)N(C)C1=O)S2`, the survival was 122%.

Turning to `Cc1ccc(CNC(=O)c2cc(S(=O)(=O)N3CCCCCC3)cn2C)cc1`, the survival was 81%.

Take `Cc1cc(C(F)(F)F)nn1-c1nc(-c2ccccc2)cc(C(F)(F)F)n1`: the survival was 13% (active).

On to `CCOc1ccc(Cn2c(=O)oc3ccccc32)cc1`, for which the survival was 114%.

For `CCN1CCOC(=O)C1CC(=O)Nc1ccc(Br)cc1` (stereo not drawn), the survival was 38%.

For `C=CCC(CC=C)(CNC(=O)C(=O)Nc1ccc(Br)cc1)c1ccc(OC)c(OC)c1`, the survival was 90%.

Consider `CCn1cc2nc(SCc3cccc(OC)c3)n(Cc3ccc(Cl)cc3)c(=O)c2n1`, for which the survival was 10% (active).

In the case of `CCN(CC)C(C)C(=O)Nc1c(C)cccc1C` (stereo not drawn), the survival was 109%.

On to `COCCCn1c(=N)c(C(=O)NCc2cccnc2)cc2c(=O)n3cccc(C)c3nc21`, for which the survival is 74%.

As for `CS(=O)(=O)n1c(=O)sc2ccccc21`, the survival was 121%.

Regarding `Cc1cc2c(cc1S(=O)(=O)CCC(=O)N1CCCCC1C)OCC(=O)N2` (stereo not drawn), the survival was 85%.

Take `COC(=O)c1c(NC(=O)CCCOc2ccc(C(C)(C)C)cc2)sc2c1CCC(C)C2` (stereo not drawn): the survival is 30%.

With `CC(=O)N1c2c(cc(Br)cc2S(=O)(=O)N2CCN(c3cc(C)ccc3C)CC2)CC1C` (stereo not drawn), the survival is 72%.

As to `CCCCNC(=O)CCn1c(=O)c2ccccc2n(Cc2cccc(Cl)c2)c1=O`, the survival was 94%.
